According to PubChem BioAssay AID1159580 (chemical genetic matrix, 2015):
About 2,000 (36%) of roughly 5,500 compounds were called active. Roughly 18% stayed inconclusive and do not appear here. Rule as the data show it: active = normalized growth mostly below about 0.91 (no sharp cut-off); inconclusive = no clear call, values can overlap the other calls; inactive = mostly above about 0.92. This is one part of the list.

Experiment: chemical genetic growth profiling, strain panel (AID 1159580);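 also: tested at 20 µM; growth read once vehicle control cultures reached saturation at 30 °C; 1 = growth at the plate median or of vehicle wells; lower values mean less growth of the strain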
Details: S. cerevisiae deletion strains, growth OD

Measured: normalized growth

CC(O)C(C)OC(=O)[C@@H]1C[C@@H]2c3cccc4c3c(cn4C(C)C)C[C@H]2N(C)C1 (stereo partly drawn)
inactive: locus YAL040C, strain CLN3, stronger effect = lower value 0.977 | locus YCL061C, strain MRC1 (second series), stronger effect = lower value 0.98 | locus YDR363W, strain ESC2, stronger effect = lower value 0.996 | locus YER002W, strain NOP16, stronger effect = lower value 1 | locus YNL175C, strain NOP13, stronger effect = lower value 1 | locus YNL197C, strain WHI3, stronger effect = lower value 0.991 | locus YNL224C, strain SQS1, stronger effect = lower value 1.01 | locus YNL322C, strain KRE1, stronger effect = lower value 0.973 | locus YOR083W, strain WHI5 (second series), stronger effect = lower value 0.99 | locus YPL055C, strain LGE1, stronger effect = lower value 1

C[C@@H]1CC2C3CCC4=CC(=O)C=C[C@]4(C)[C@@]3(F)[C@@H](O)C[C@]2(C)[C@@]1(O)C(=O)CO (stereo partly drawn)
inactive: locus YAL021C, strain ccr4, stronger effect = lower value 0.96 | locus YAL026C, strain drs2, stronger effect = lower value 0.988 | locus YAL030W, strain snc1, stronger effect = lower value 0.969 | locus YBL061C, strain skt5, stronger effect = lower value 0.976 | locus YBR009C, strain hhf1, stronger effect = lower value 0.989 | locus YBR023C, strain chs3, stronger effect = lower value 0.999 | locus YBR171W, strain sec66, stronger effect = lower value 0.947 | locus YBR231C, strain swc5, stronger effect = lower value 0.978 | locus YBR279W, strain paf1, stronger effect = lower value 1 | locus YCL011C, strain gbp2, stronger effect = lower value 0.988 | locus YCL016C, strain dcc1, stronger effect = lower value 1.03 | locus YCL069W, strain vba3, stronger effect = lower value 0.975 | locus YCR088W, strain abp1, stronger effect = lower value 0.978 | locus YDL005C, strain med2, stronger effect = lower value 0.966 | locus YDL040C, strain nat1, stronger effect = lower value 0.964 | locus YDR001C, strain nth1, stronger effect = lower value 0.966 | locus YDR069C, strain doa4, stronger effect = lower value 0.96 | locus YDR137W, strain rgp1, stronger effect = lower value 1.02 | locus YDR159W, strain sac3, stronger effect = lower value 0.968 | locus YDR195W, strain ref2 0.948 | locus YDR297W, strain sur2, stronger effect = lower value 0.988 | locus YDR334W, strain swr1, stronger effect = lower value 0.957 | locus YDR335W, strain msn5, stronger effect = lower value 0.976 | locus YDR392W, strain spt3, stronger effect = lower value 1.06 | locus YEL003W, strain gim4, stronger effect = lower value 0.973 | locus YEL037C, strain rad23, stronger effect = lower value 0.974 | locus YEL061C, strain CIN8 (second series), stronger effect = lower value 0.976 | locus YER015W, strain faa2, stronger effect = lower value 0.995 | locus YER016W, strain bim1, stronger effect = lower value 1.03 | locus YER111C, strain swi4, stronger effect = lower value 0.971 | locus YER155C, strain BEM2 (second series), stronger effect = lower value 0.958 | locus YFR010W, strain ubp6, stronger effect = lower value 0.958 | locus YGL167C, strain pmr1, stronger effect = lower value 0.957 | locus YGL173C, strain kem1, stronger effect = lower value 0.964 | locus YGL227W, strain vid30, stronger effect = lower value 0.987 | locus YGL240W, strain doc1, stronger effect = lower value 0.966 | locus YGL253W, strain hxk2, stronger effect = lower value 1 | locus YHR013C, strain ard1, stronger effect = lower value 0.995 | locus YHR027C, strain rpn1, stronger effect = lower value 0.993 | locus YHR030C, strain SLT2, stronger effect = lower value 1.02 | locus YHR079C, strain IRE1, stronger effect = lower value 1.01 | locus YHR142W, strain chs7, stronger effect = lower value 0.948 | locus YJL092W, strain hpr5, stronger effect = lower value 0.964 | locus YJL095W, strain BCK1 (second series), stronger effect = lower value 0.967 | locus YJL095W, strain BCK1, stronger effect = lower value 1.02 | locus YJL115W, strain asf1, stronger effect = lower value 0.976 | locus YJL129C, strain trk1, stronger effect = lower value 0.976 | locus YJL154C, strain vps35, stronger effect = lower value 0.951 | locus YJL164C, strain tpk1, stronger effect = lower value 1.01 | locus YJL166W, strain qcr8, stronger effect = lower value 0.916 | locus YJR066W, strain TOR1, stronger effect = lower value 0.997 | locus YKL160W, strain elf1, stronger effect = lower value 0.989 | locus YKR026C, strain gcn3, stronger effect = lower value 0.98 | locus YKR091W, strain srl3, stronger effect = lower value 0.961 | locus YLL001W, strain dnm1, stronger effect = lower value 0.911 | locus YLL026W, stronger effect = lower value 0.985 | locus YLL041C, strain sdh2, stronger effect = lower value 0.972 | locus YLR027C, strain aat2, stronger effect = lower value 0.976 | locus YLR113W, strain HOG1, stronger effect = lower value 1.03 | locus YLR221C, strain rsa3, stronger effect = lower value 1.02 | locus YLR258W, strain gsy2, stronger effect = lower value 0.987 | locus YLR262C, strain YPT6 (second series), stronger effect = lower value 0.943 | locus YLR320W, strain mms22, stronger effect = lower value 1 | locus YLR342W, strain FKS1, stronger effect = lower value 0.951 | locus YLR357W, strain rsc2, stronger effect = lower value 0.966 | locus YLR370C, strain arc18, stronger effect = lower value 0.996 | locus YLR384C, strain iki3, stronger effect = lower value 0.982 | locus YML120C, strain ndi1, stronger effect = lower value 0.969 | locus YMR058W, strain fet3, stronger effect = lower value 0.981 | locus YMR125W, strain sto1, stronger effect = lower value 0.951 | locus YMR129W, stronger effect = lower value 0.993 | locus YMR205C, strain PFK2, stronger effect = lower value 0.969 | locus YMR231W, strain pep5, stronger effect = lower value 0.96 | locus YNL071W, strain lat1, stronger effect = lower value 0.971 | locus YNL183C, strain NPR1, stronger effect = lower value 0.965 | locus YNL209W, strain ssb2, stronger effect = lower value 0.997 | locus YNL248C, strain rpa49, stronger effect = lower value 1.01 | locus YNL322C, strain KRE1 (second series), stronger effect = lower value 0.962 | locus YNR049C, strain mso1, stronger effect = lower value 0.984 | locus YOR001W, strain rrp6, stronger effect = lower value 0.976 | locus YOR070C, strain gyp1, stronger effect = lower value 0.997 | locus YOR080W, strain dia2, stronger effect = lower value 0.948 | locus YOR083W, strain WHI5, stronger effect = lower value 0.968 | locus YOR106W, strain vam3, stronger effect = lower value 0.933 | locus YOR231W, strain MKK1, stronger effect = lower value 1.01 | locus YOR265W, strain rbl2, stronger effect = lower value 0.986 | locus YOR270C, strain vph1, stronger effect = lower value 0.955 | locus YOR290C, strain snf2, stronger effect = lower value 1.02 | locus YPL051W, strain arl3, stronger effect = lower value 1.01 | locus YPL078C, strain atp4, stronger effect = lower value 0.928 | locus YPL106C, strain sse1, stronger effect = lower value 0.981 | locus YPL240C, strain hsp82, stronger effect = lower value 0.98 | locus YPL256C, strain CLN2, stronger effect = lower value 1.01
